We go through 21 compounds from PubChem BioAssay (NCI).

Assay in all cases: NCI-60 one-dose screen, 48 h (100 = growth as untreated, 0 = no growth, -100 = all killed)
Holding throughout (settings): 10 µM unless noted

Test [1] relates to NCI-H23 lung.
Test [2] has as its system NCI-H226 lung.
Test [3] concerns NCI-H322M lung.
Test [4] has as its system HOP-62 NSCLC.
Test [5] relates to NCI-H460 lung.
For test [6], the system named is HOP-92 NSCLC.
Test [7] relates to NCI-H522 lung.
Test [8] deals with A549/ATCC NSCLC.
In test [9] the test system is 786-0 renal.
The subject of test [10] is COLO 205 colon.

The structures appear in SMILES notation. About 83,000 compounds went through this panel and 20% of them were active in at least one assay; those are over-represented in the sample as a whole.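 A percent growth of 40 corresponds to 60% growth inhibition; 0 means no net growth; -100 means all cells died. Active threshold: below 10.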 Values without a mark were called inactive. Calls of active or inactive are those of the source.

For the compound `O=S(=O)(NCCNc1nccc(-c2c(-c3ccc(F)c(O)c3)nc3sccn23)n1)c1ccc(F)cc1`, the growth was 36.6% in test [1]; 83.6% in test [2]; 47.6% in test [3]; 48.3% in test [4]; 21.9% in test [5]; 33.6% in test [6]. Besides, the growth in [7] was 28.5%; in [8], 26.9%; in test [9], 38.1%; in [10], 26.2%.
As for `Nc1nc(N)c2c(n1)NC(c1cccc(Nc3ccnc4cc(C(F)(F)F)ccc34)c1)CC(c1ccc(Br)cc1)=N2` (stereo not given), the growth was 66.3% in test [1]; 93.9% in [2]; 96.1% in test [3]; 58.2% in test [4]; 29.9% in test [5]; 42.8% in test [6]. The growth is 48.8% in [7], 45.9% in [8], 68.9% in [9] and 34% in test [10].
Consider `CCCCNC(=O)Oc1ccc(/C(=C(/C)Cc2ccc(OC)cc2)c2ccc(OCCN3CCCCCC3)cc2)cc1`, for which the growth in test [1] is 85%; in [2], 101%; in test [3], 97.1%; in test [4] it was 85.6%; in test [5] it was 53.8%; in test [6], 53.3%. In addition, the growth in test [7] is 68.5%; in test [8] it was 68%; in [9], 76.3%; in test [10] it was 57%.
Take `O=c1nc(-c2ccccc2)c2cc(-c3ccc(C(F)(F)F)nc3)ccc2[nH]1`: the growth in test [1] was 89.5%; in test [2], 100%; in test [3], 92.9%; in test [4] it was 106%; in test [5] it was 106%; in test [6], 105%. For the same compound, the growth is 85.3% in test [7], 111% in [8], 100% in test [9] and 105% in test [10].
With `C=C1C(=O)O[C@H]2[C@H]1CC/C(Cn1cc(CCC)nn1)=C\CC[C@@]1(C)O[C@@H]21`, the growth was 41.1% in [1]; -37.4% (active) in test [2]; 90.2% in [3]; 73.9% in [4]; 61.4% in test [5]; -11.2% (active) in test [6]. Further, the growth in test [7] was -70.7% (active); in [8], 68.2%; in test [9], 3.66% (active); in [10], -72.1% (active).
For `O=C(NCc1cccc(CNC(=O)Nc2nc3ccccc3[nH]2)c1)Nc1nc2ccccc2[nH]1`, the growth in test [1] was -65.1% (active); in test [2] it was -22.2% (active); in test [3], -7.92% (active); in test [4], -46.2% (active); in [5] it was -52.9% (active); in test [6], -27.7% (active). Besides, the growth in test [7] was 1.54% (active); in test [8], -42.5% (active); in test [9] it was -42.8% (active); in test [10], -2.34% (active).
In the case of `Cc1ccc(-c2nc(N3CCNCC3)c3oc(-c4ccc(C)cc4)nc3n2)cc1`, the growth in test [1] is 75.6%; in [2], 97.6%; in test [3] it was 47.9%; in test [4], 76.1%; in test [5] it was -68.3% (active); in test [6], 88.9%. Moreover, the growth in test [7] is 76.1%; in [8], -83.3% (active); in [9], -92.2% (active); in [10], -81.2% (active).
Regarding `O=C(Cn1nnc2ccccc21)N/N=C/c1c[nH]c2ccccc12`, the growth in test [1] was 71%; in test [2], 77%; in test [3], 80%; in test [4] it was 36.6%; in [5] it was 21%; in test [6], 57.7%. Further, the growth in [7] was 18.1%; in test [8] it was 49%; in [9] it was 58%; in [10], 37.2%.
For the compound `O=[N+]([O-])c1ccc(-c2cn3nc(-c4c[nH]c5ccccc45)sc3n2)cc1`, the growth is 88.1% in test [1]; 90.8% in test [2]; 84.9% in test [3]; 94.6% in test [4]; 98% in [5]; 102% in test [6]. The growth in test [7] was 80.7%; in [8], 86.9%; in [9] it was 103%; in test [10] it was 108%.
As for `C=C1C(=O)O[C@H]2[C@H]1CC/C(COC(=O)/C=C/C(=O)OC/C1=C/CC[C@@]3(C)O[C@H]3[C@H]3OC(=O)C(=C)[C@@H]3CC1)=C\CC[C@@]1(C)O[C@@H]21`, the growth in test [1] is 94.1%; in [2], 80.6%; in test [3], 101%; in test [4], 96.6%; in test [5], 100%; in [6] it was 19%. For the same compound, the growth in test [7] is -32% (active); in test [8], 88.6%; in test [9], 5.31% (active); in [10], 11.3%.
Consider `C/C(Cc1ccc(Cl)cc1)=C(\c1ccc(OCCCN(C)C)cc1)c1ccc(OC(=O)Cc2ccccc2)cc1`, for which the growth in test [1] was 101%; in test [2], 110%; in test [3], 105%; in [4] it was 92.2%; in test [5], 110%; in [6], 101%. In addition, the growth is 70.5% in [7], 105% in [8], 104% in test [9] and 112% in test [10].
For `Nc1ccc(-c2csc(-n3[nH]c(=O)ccc3=O)n2)cc1`, the growth in test [1] is 98%; in test [2], 92.2%; in test [3] it was 103%; in [4], 107%; in [5] it was 102%; in test [6], 103%. Moreover, the growth in test [7] was 93.4%; in test [8] it was 101%; in test [9] it was 87.1%; in test [10] it was 109%.
On to `CCCCCCCCCCCCCCCCCCOc1ccccc1CC(=O)NCC[N+]1(C)CCCCC1`, for which the growth in [1] is 62.5%; in test [2], 74.2%; in [3], 62.7%; in test [4], 59%; in test [5] it was 41.9%; in test [6], 19.9%. In addition, the growth in [7] was 32.7%; in [8], 51.2%; in [9] it was 74.2%; in test [10], 23.6%.
Take `CC1=C2[C@@H](CC1)[C@]1(C)O[C@@](c3ccccc3)(C[C@H]1OC(=O)CO)[C@H]2OC(=O)/C=C/c1ccccc1`: the growth in test [1] was 99.3%; in test [2], 80.8%; in [3], 101%; in [4] it was 100%; in test [5] it was 85.2%; in [6], 96.2%. Moreover, the growth in test [7] is 72.3%; in test [8], 74.4%; in [9], 68.7%; in [10] it was 110%.
Take `C=CC(=O)Nc1ccc(Oc2nccc(Nc3nnc(-c4ccc(C)cc4)s3)n2)cc1`: the growth in [1] is 79.9%; in [2], 86.2%; in test [3], 98.7%; in test [4] it was 83.5%; in [5], 59.9%; in test [6], 72.4%. The growth was 24.3% in test [7], 77% in test [8], 70.8% in [9] and 100% in test [10].
Regarding `CCN(CC)c1ccc(/C=N/NC(=O)Cc2ccc(Nc3ccnc(C(F)(F)F)c3)cc2)c(O)c1`, the growth in test [1] was 19.1%; in [2], 19.4%; in test [3], 25.9%; in test [4], 24.5%; in test [5], 8.96% (active); in test [6], 54.1%. Moreover, the growth in test [7] is 33.9%; in test [8] it was 23.4%; in test [9], 1.44% (active); in test [10], 64.9%.
Consider `N#CC1CCc2c(c(-c3ccc4nc(N)sc4c3)nc3ccc4[nH]ncc4c23)C1` (stereo not given), for which the growth in test [1] is 36.9%; in [2], 51.1%; in test [3], 70.5%; in [4] it was 54.5%; in [5], 12.4%; in test [6] it was 70.3%. Besides, the growth is 40.2% in test [7], 46% in test [8], 49.3% in [9] and 40.5% in test [10].
Consider `CCOC(=O)c1c(C)c2c(n1Cc1ccccc1)CSCC2=O`, for which the growth is 4.82% [100 µM] (active) in test [1]; -5.37% [100 µM] (active) in [2]; 36.4% [100 µM] in test [3]; -25.9% [100 µM] (active) in test [4]; -21.1% [100 µM] (active) in test [5]; -19.4% [100 µM] (active) in test [6]. Moreover, the growth in test [7] was 16.5% [100 µM]; in test [8] it was 20.2% [100 µM]; in test [9], -11.2% [100 µM] (active); in [10], -53.3% [100 µM] (active).
Turning to `C=CCC(CCCC)(C(=O)OCC)C(=O)OCC`, the growth in [1] is 98.8%; in test [2] it was 106%; in [3] it was 109%; in test [4] it was 111%; in [5], 117%; in test [6] it was 96.2%. In addition, the growth in test [7] is 94%; in [8] it was 103%; in test [9] it was 94.9%; in test [10], 111%.
With `CS(=O)(=O)c1ccc(NC(=O)c2ccccc2)nc1`, the growth is 108% in test [1]; 103% in test [2]; 111% in test [3]; 95.6% in [4]; 105% in test [5]; 106% in [6]. Besides, the growth in [7] was 68.9%; in test [8], 96.3%; in test [9], 99.1%; in [10], 128%.
With `CCn1cc(CNc2ccc(C(=O)Nc3cc4cc(OC)c(OC)cc4c(C)n3)cc2)cn1`, the growth in test [1] was 43.3%; in test [2] it was 48.7%; in [3] it was 103%; in test [4] it was 39.6%; in test [5], 86.7%; in [6], 59.5%. The growth was 9.72% (active) in [7], 48.1% in test [8], 70.4% in [9] and 42.1% in [10].
